A short description of test [1]: optical density shifts of acrAB sulA E. coli – strain DRC41, OD650, 48 h, E. coli filamentation inducer project, primary screen (AID 1152).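 Note: E. coli MC1000 strain DRC41 lacking acrAB efflux pump and sulA.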 The conditions noted are these: higher = more signal, called active from +8 up or from −8 down.
Test [2] in a line: probe aLefty1 binding on compound microarray – biochemical, small-molecule microarray, 635/667 nm fluorescence, primary screen (AID 1153).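 Note: score merges spot fluorescence with signal-to-noise ratio from the scanned slide images.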 Conditions: higher = more signal.
A short description of test [3]: plasmodial surface anion channel blockers, osmotic lysis – cell-based, P. falciparum Indochina, OD700, 1 h, primary screen (AID 1154). Conditions: P. falciparum Indochina infected RBC osmotic lysis, higher = more signal, called active from +8 up or from −8 down.
The nature of test [4]: plasmodial surface anion channel blockers, osmotic lysis – cell-based, P. falciparum Indochina, OD700, 2 h, primary screen (AID 1155).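 Note: lysis reports solute entry through the parasite surface anion channel PSAC.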 Conditions: P. falciparum Indochina infected erythrocytes, higher = more signal, called active from +8 up or from −8 down.
The nature of test [5]: changes in parasitized red cell lysis, either direction – P. falciparum Indochina, OD700, 3 h, PSAC antagonist project, primary screen (AID 1156). Conditions: P. falciparum-infected erythrocytes, osmotic lysis, higher = more signal, called active from +8 up or from −8 down.
The nature of test [6]: plasmodial surface anion channel blockers, osmotic lysis – cell-based, P. falciparum Indochina, OD700, 18 h, primary screen (AID 1157). Conditions: P. falciparum Indochina infected erythrocytes, osmotic lysis OD700, 18 h; higher = more signal, called active from +8 up or from −8 down.
The nature of test [7]: S6 kinase pathway phospho-S6 level changes – cell-based, A549, cytoblot, luminescence, serum-stimulated, primary screen (AID 1158).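 Note: serum-stimulated A549 lung adenocarcinoma cells; signal is phosphorylated S6 detected by cytoblot immunostaining with HRP secondary.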 The conditions noted are these: 5 h, higher = more signal.
The target of test [8] is NADPH oxidase 2 (Homo sapiens) (UniProt P04839). Briefly: compounds shifting NOX2 Amplex Red fluorescence – cell-based, HEK293-NOX2, PMA-stimulated, NOX inhibitor project, primary screen (AID 1159). Note: test concentration not given here. Conditions: 45 min, higher = more signal, called active from +8 up or from −8 down.
NADPH oxidase 2 (Homo sapiens), sequence (P04839 whole entry, looked up): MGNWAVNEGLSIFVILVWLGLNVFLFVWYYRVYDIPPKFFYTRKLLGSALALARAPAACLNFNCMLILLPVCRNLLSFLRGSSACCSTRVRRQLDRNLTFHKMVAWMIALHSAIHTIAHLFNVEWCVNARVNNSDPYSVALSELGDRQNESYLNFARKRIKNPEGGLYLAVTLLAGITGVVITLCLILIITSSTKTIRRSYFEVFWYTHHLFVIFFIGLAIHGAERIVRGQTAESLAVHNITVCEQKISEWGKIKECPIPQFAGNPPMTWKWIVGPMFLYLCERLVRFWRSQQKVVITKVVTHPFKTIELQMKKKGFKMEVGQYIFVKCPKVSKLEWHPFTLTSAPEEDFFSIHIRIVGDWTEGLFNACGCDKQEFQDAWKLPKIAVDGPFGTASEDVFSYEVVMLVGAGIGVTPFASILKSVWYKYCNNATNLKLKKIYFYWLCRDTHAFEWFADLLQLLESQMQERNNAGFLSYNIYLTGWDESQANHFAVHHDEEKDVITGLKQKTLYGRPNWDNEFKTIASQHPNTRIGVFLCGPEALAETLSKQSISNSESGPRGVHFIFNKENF
The target in test [9] is NADPH oxidase 4 (Homo sapiens) (UniProt Q9NPH5). Briefly: compounds shifting NOX4 Amplex Red fluorescence – cell-based, HEK293-NOX4, tetracycline-induced, NOX inhibitor project, primary screen (AID 1160). The conditions noted are these: HEK293-NOX4, Amplex Red H2O2 fluorescence, 45 min; higher = more signal, called active from +8 up or from −8 down.
NADPH oxidase 4 (Homo sapiens), sequence (Q9NPH5 whole entry, looked up): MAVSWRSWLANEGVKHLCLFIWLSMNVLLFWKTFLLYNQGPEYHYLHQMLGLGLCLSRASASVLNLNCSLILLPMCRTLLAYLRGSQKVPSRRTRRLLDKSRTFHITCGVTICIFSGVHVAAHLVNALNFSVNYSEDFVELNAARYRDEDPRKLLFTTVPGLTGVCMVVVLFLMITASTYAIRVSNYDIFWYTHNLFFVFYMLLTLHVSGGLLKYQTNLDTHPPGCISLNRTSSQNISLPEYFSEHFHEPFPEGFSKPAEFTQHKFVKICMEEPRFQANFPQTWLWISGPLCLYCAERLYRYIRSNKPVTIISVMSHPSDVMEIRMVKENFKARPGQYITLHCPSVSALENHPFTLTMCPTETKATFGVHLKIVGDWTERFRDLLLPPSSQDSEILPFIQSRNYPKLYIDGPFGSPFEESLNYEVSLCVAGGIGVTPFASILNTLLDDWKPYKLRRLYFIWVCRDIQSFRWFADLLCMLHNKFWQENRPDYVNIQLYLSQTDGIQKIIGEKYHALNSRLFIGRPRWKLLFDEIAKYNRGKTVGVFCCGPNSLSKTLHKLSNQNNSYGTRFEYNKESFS
Test [10] concerns the target NADPH oxidase 5 (Homo sapiens) (UniProt Q96PH1). Briefly: compounds shifting NOX5 Amplex Red fluorescence – cell-based, HEK293-NOX5, NOX inhibitor project, primary screen (AID 1161). The conditions noted are these: HEK293-NOX5, ionomycin, 45 min, higher = more signal.
The nature of test [11]: compound effects on lung adenocarcinoma cell viability – A549, calcein-AM fluorescence, 48 h, basal, profiling panel (AID 1162). Note: test concentration not given here. The conditions noted are these: higher = more signal.
The nature of test [12]: compound effects on differentiated 3T3-L1 adipocyte viability – cell-based, 3T3-L1 adipocytes, calcein-AM fluorescence, 48 h, basal, profiling panel (AID 1163). Note: test concentration not given here. The conditions noted are these: 3T3-L1 adipocytes viability, higher = more signal.
The nature of test [13]: compound effects on hepatocellular carcinoma cell viability – HepG2, calcein-AM fluorescence, 48 h, basal, profiling panel (AID 1164). Note: test concentration not given here. The conditions noted are these: higher = more signal.
Test [14] in a line: compound effects on multiple myeloma cell viability – MM1S, calcein-AM fluorescence, 48 h, basal, profiling panel (AID 1165). Note: test concentration not given here. Conditions: higher = more signal.
A short description of test [15]: calcein-AM signal in unstimulated myeloma cells – cell-based, calcein-AM fluorescence, 48 h, PK04 Diversity Set, profiling panel (AID 1166).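 Note: cells grown under basal conditions without added stimulus; test concentration not given here.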 The conditions noted are these: RPMI8226 myeloma viability, higher = more signal.
Test [16] is described as follows: JC-1 mitochondrial signal, unstimulated HepG2 cells – cell-based, JC-1 fluorescence, 24 h, 100 nL compound, profiling panel (AID 1167). Note: test concentration not given here. The conditions noted are these: HepG2 mitochondrial potential, higher = more signal.
The nature of test [17]: JC-1 mitochondrial signal, unstimulated adipocytes – cell-based, JC-1 fluorescence, 3T3-L1 adipocytes, 24 h, 100 nL compound, profiling panel (AID 1168). Note: test concentration not given here. Conditions: JC-1 mitochondrial fluorescence, higher = more signal, called active from +8 up or from −8 down.
Test [18] is described as follows: JC-1 mitochondrial signal, unstimulated myeloma cells – cell-based, JC-1 fluorescence, RPMI8226, 24 h, 100 nL compound, profiling panel (AID 1169). Note: test concentration not given here. Conditions: JC-1 mitochondrial potential fluorescence, higher = more signal.
The nature of test [19]: JC-1 mitochondrial signal, unstimulated MM1S myeloma – cell-based, JC-1 fluorescence, 24 h, 100 nL compound, profiling panel (AID 1170). Note: test concentration not given here. The conditions noted are these: MM1S mitochondrial potential, higher = more signal.
A short description of test [20]: resazurin metabolic signal in A549 cells – cell-based, resazurin fluorescence, 24 h, PK04 Diversity Set, profiling panel (AID 1171). Note: test concentration not given here. The conditions noted are these: A549 viability, higher = more signal, called active from +8 up or from −8 down. (The colour change of resazurin is a common sign of viable cells or microbes.)

Molecules are shown by their SMILES. Activity calls are given as the source filed them.

NADPH oxidase 5 (Homo sapiens), sequence (Q96PH1 whole entry, looked up): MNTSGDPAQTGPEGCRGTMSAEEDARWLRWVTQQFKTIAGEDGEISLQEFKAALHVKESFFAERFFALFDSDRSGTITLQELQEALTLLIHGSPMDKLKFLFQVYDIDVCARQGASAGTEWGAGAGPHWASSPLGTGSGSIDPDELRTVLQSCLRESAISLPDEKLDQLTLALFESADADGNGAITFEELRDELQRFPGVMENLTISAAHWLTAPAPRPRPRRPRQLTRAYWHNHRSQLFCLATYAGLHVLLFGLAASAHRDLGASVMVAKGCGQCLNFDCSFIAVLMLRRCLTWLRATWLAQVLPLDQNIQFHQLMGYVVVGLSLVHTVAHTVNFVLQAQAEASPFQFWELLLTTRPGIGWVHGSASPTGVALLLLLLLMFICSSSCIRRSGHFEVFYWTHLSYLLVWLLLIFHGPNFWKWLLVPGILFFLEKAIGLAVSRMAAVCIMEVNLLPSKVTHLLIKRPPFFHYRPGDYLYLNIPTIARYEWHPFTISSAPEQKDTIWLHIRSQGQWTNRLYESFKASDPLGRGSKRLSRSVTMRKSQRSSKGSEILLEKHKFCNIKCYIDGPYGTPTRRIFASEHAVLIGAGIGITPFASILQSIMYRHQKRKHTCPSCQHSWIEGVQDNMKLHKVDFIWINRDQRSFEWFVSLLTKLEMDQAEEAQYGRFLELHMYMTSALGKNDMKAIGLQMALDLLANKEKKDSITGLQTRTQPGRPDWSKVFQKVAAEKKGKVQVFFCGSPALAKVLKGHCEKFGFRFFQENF

As for `CCCCN1CC=CC23O[C@@H]4C=CCOC(=O)[C@@H]4[C@H]2C(=O)N(C(C)CO)[C@@H]3C1=O` (stereo not given in full), the z-score is -0.65 (inactive) in test [1]; 0.596 (inactive) in [3]; -0.404 (inactive) in [4]; 0.436 (inactive) in [5]; 0.111 (inactive) in test [6]; -0.163 in test [7]. For the same compound, the z-score is 0.953 (inactive) in test [8]; 0.56 (inactive) in [9]; 1.51 in [10]; -0.406 in test [11]; 0.434 in test [12]; -0.208 in [13]. Besides, the z-score was 0.638 in test [14]; 0.0934 in test [15]; -1.02 in test [16]; -1.98 (inactive) in [17]; -0.768 in test [18]; -0.0859 in [19]. In addition, the z-score in test [20] is -0.384 (inactive). The composite z-score in test [2] was -0.045.

For the compound `O=C(NC1CC1)[C@@H]1c2ccccc2C(=O)N(Cc2ccccc2)[C@H]1c1ccc(CO)cc1`, the z-score is 0.651 (inactive) in [1]; 2.58 (inactive) in test [3]; 0.258 (inactive) in [4]; 1.38 (inactive) in test [5]; 0.0604 (inactive) in test [6]; 0.666 in test [7]. Also, the z-score was -0.962 (inactive) in [8]; 0.623 (inactive) in test [9]; -1.52 in [10]; 1.3 in test [11]; -0.429 in [12]; 1.46 in [13]. Besides, the z-score was 0.293 in [14]; 0.217 in test [15]; 2.33 in [16]; 1.07 (inactive) in test [17]; 0.135 in test [18]; -0.319 in test [19]. Besides, in [20], the z-score is 0.139 (inactive). Further, in [2], the composite z-score amounted to 0.0191.

With `CCCCC(CC)C(O)C1C=CC2C(=O)N(c3ccccc3)C(=O)C2N1Nc1ccc([N+](=O)[O-])cc1` (stereo not given), the z-score in test [1] is -0.999 (inactive); in [3] it was 3.19 (inactive); in [4], 0.724 (inactive); in test [5], 0.369 (inactive); in test [6] it was 0.487 (inactive); in test [7], -0.429. Further, the z-score in [8] is -0.441 (inactive); in [9], -1.6 (inactive); in [10] it was -1.33; in test [11] it was -0.561; in test [12] it was -0.0969; in test [13] it was -0.919. Further, the z-score is -0.41 in test [14]; -1.1 in test [15]; -1.74 in test [16]; -1.56 (inactive) in [17]; 0.349 in [18]; -1.03 in [19]. For the same compound, the z-score in [20] was -0.451 (inactive). The composite z-score in [2] was 0.602.

For `COc1ccc([Si](C)(C)[C@@H]2[C@@H](CCn3cc([C@H](O)c4ccccc4)nn3)O[C@]3(C(=O)N(Cc4ccc(N5CCOC5=O)cc4)c4ccccc43)[C@H]2C)cc1`, the z-score in test [1] is 1.34 (inactive); in test [3], 28.2 (active); in test [4] it was 17.1 (active); in test [5], 1.45 (inactive); in test [6], 1.63 (inactive); in test [7], 0.0719. For the same compound, the z-score is 1.31 (inactive) in test [8]; 2.36 (inactive) in test [9]; 1.74 in test [10]; -0.0046 in test [11]; 0.417 in [12]; 0.215 in test [13]. For the same compound, the z-score in [14] is -1.06; in test [15] it was -1.3; in [16] it was 1.67; in [17], 0.00306 (inactive); in test [18], 0.417; in test [19], -0.657. Moreover, the z-score in [20] is 0.595 (inactive). This compound also returned a composite z-score in [2] of 0.142.

With `C=CC[C@@H](OC(=O)Nc1ccc(OC)cc1)c1ccc(OCCO)cc1`, the z-score is -0.14 (inactive) in test [1]; 19.5 (active) in [3]; 3.12 (inactive) in test [4]; -0.149 (inactive) in test [5]; 0.894 (inactive) in [6]; 0.0966 in [7]. In addition, the z-score in test [8] was -4.11 (inactive); in test [9], -1.4 (inactive); in test [10] it was -2.78; in test [11], -0.176; in test [12], 0.048; in test [13], 0.587. Moreover, the z-score is -1.2 in [14]; -2.53 in [15]; -1.92 in [16]; -0.451 (inactive) in test [17]; -0.052 in [18]; 0.19 in test [19]. In addition, in test [20], the z-score is 0.213 (inactive). In addition, the composite z-score in [2] is -0.0638.

Turning to `O=C1C2C=CC(C(O)c3cc(C(F)(F)F)cc(C(F)(F)F)c3)N(Nc3ccc([N+](=O)[O-])cc3)C2C(=O)N1c1ccccc1` (stereo not given), the z-score in [1] is -1.58 (inactive); in test [3], 6.16 (inactive); in [4] it was 2.01 (inactive); in test [5] it was -6.7 (inactive); in [6], 1.24 (inactive); in [7], -0.431. In addition, the z-score in test [8] is -0.378 (inactive); in test [9], -2.65 (inactive); in [10] it was -1.68; in [11], -1.61; in test [12] it was 0.294; in test [13] it was -3.51. Also, the z-score is -2.62 in test [14]; -4.06 in test [15]; -0.982 in test [16]; -0.699 (inactive) in [17]; -1.03 in test [18]; -1.99 in test [19]. Also, the z-score in test [20] was -0.0362 (inactive). This compound gave a composite z-score in test [2] of 0.361.

In the case of `CC[C@@H]1[C@H]2C3C(=O)N(CC)C(=O)C3CC(=O)[C@H]2[C@H](c2ccc(C)cc2)N1S(=O)(=O)c1ccc(C)cc1` (stereo not given in full), the z-score is -0.272 (inactive) in test [1]; 2.27 (inactive) in test [3]; 1.99 (inactive) in [4]; 0.925 (inactive) in test [5]; 1.3 (inactive) in test [6]; -0.12 in [7]. The z-score in test [8] is 0.5 (inactive); in [9], 0.458 (inactive); in [10] it was 0.0674; in test [11] it was -0.138; in [12], -0.303; in [13] it was -0.581. Moreover, the z-score in test [14] is 0.453; in [15], -0.144; in test [16], 0.248; in [17], 0.438 (inactive); in [18], 0.485; in test [19], -1.02. Moreover, the z-score in test [20] is -0.0875 (inactive). This compound also came in with a composite z-score in test [2] of 0.0026.

In the case of `CN1C(=O)C2C=CC(C(O)C3CCCCC3)N(N3CCCCC3)C2C1=O` (stereo not given), the z-score in test [1] is -0.898 (inactive); in test [3], 0.0569 (inactive); in [4] it was 0.257 (inactive); in test [5], 0.42 (inactive); in [6], 1.27 (inactive); in test [7] it was -0.659. The z-score in test [8] was -0.407 (inactive); in [9], 0.674 (inactive); in test [10], -0.23; in test [11] it was -1.21; in [12] it was -0.52; in test [13], -0.517. Further, the z-score in test [14] was -0.163; in test [15], 0.084; in [16], -0.968; in [17] it was -0.347 (inactive); in test [18], -0.763; in test [19], -0.228. In test [20], the z-score was -0.167 (inactive). Also, the composite z-score in [2] was 0.493.

On to `CCOc1cc(C(O)C2C=CC3C(=O)N(C)C(=O)C3N2N2CCCCC2)ccc1O` (stereo not given), for which the z-score in [1] is -0.794 (inactive); in [3], 1.5 (inactive); in [4], 1.66 (inactive); in [5] it was 0.0675 (inactive); in [6], 1.12 (inactive); in test [7], -0.599. Besides, the z-score was -1.96 (inactive) in [8]; -3.83 (inactive) in [9]; -3.11 in test [10]; 0.256 in test [11]; -0.413 in [12]; -0.07 in test [13]. In addition, the z-score in test [14] was -0.224; in test [15], 0.294; in test [16], -0.788; in test [17], -0.0873 (inactive); in test [18], -0.109; in [19], 0.0215. The z-score in [20] was -0.296 (inactive). Besides, in [2], the composite z-score turned out to be 0.267.

The values above are taken from PubChem BioAssay.
